From the supplement of paper PMC10849652
Of roughly 8,800 targets only a part is listed; those with a hit were picked by preference. About 0.5% of all pairs of compound and target were hits.

Assays:
Experiment in all cases: log2 fold change, soluble protein after heating vs DMSO (PISA); higher = thermal stabilisation; K562 lysate, 10 uM; active = over 0.2 and 3.5 SD of the protein, either way, in both replicates (recomputed)
nilotinib = compound: Cc1cn(-c2cc(NC(=O)c3ccc(C)c(Nc4nccc(-c5cccnc5)n4)c3)cc(C(F)(F)F)c2)cn1 [nilotinib]
Outline: (§1)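 Quantification was by TMTpro 16plex LC-MS/MS with equalised channel sums, applied to the supernatant after 21,000xg for 90 min. Samples were crude K562 extract at 1 mg/mL protein in PBS pH 7.4 with 1 mM MgCl2, treated with 10 μM compound for 30 min, heated for 3 min across 48°C-58°C, pooled and brought to 0.5% NP-40 at 4°C. Values are log-two fold changes in thermal stability relative to solvent controls, from duplicates.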

[1] = compound: Cc1nc(Nc2n[nH]c3c2CN(C(=O)N[C@H](CN(C)C)c2ccccc2)C3(C)C)c2sccc2n1
Outline: as §1

dasatinib = compound: Cc1nc(Nc2ncc(C(=O)Nc3c(C)cccc3Cl)s2)cc(N2CCN(CCO)CC2)n1 [dasatinib]
Outline: as §1

[2] = compound: Cc1ncc(-c2ccnc(Nc3ccc(S(C)(=O)=O)cc3)n2)n1C(C)C
Outline: as §1

[3] = compound: Cn1cc(-c2ccc3c(c2)CCN3C(=O)Cc2cccc(C(F)(F)F)c2)c2c(N)ncnc21
Outline: as §1

quisinostat = compound: Cn1cc(CNCC2CCN(c3ncc(C(=O)NO)cn3)CC2)c2ccccc21 [quisinostat]
Outline: as §1

tipifarnib = compound: Cn1cncc1[C@@](N)(c1ccc(Cl)cc1)c1ccc2c(c1)c(-c1cccc(Cl)c1)cc(=O)n2C [tipifarnib]
Outline: as §1

[4] = compound: NC(=O)Nc1cc(-c2cccc(F)c2)sc1C(=O)N[C@H]1CCCNC1
Outline: as §1

[5] = compound: NC(=O)c1cnc(N[C@@H]2CCCC[C@@H]2N)nc1Nc1cccc(-n2nccn2)c1
Outline: as §1

[6] = compound: NC1(c2ccc(-c3nc4ccn5c(=O)[nH]nc5c4cc3-c3ccccc3)cc2)CCC1
Outline: as §1

Measured: log2 fold change

CEPT1 (UniProt Q9Y6K0)
inactive: nilotinib -0.053 | [1] -0.015 | dasatinib -0.018 | [2] 0.028 | [3] 0.06 | quisinostat -0.021 | tipifarnib -0.068 | [4] 0.028 | [5] -0.008 | [6] -0.094

CEP76 (UniProt Q8TAP6)
active: quisinostat -0.241
inactive: nilotinib -0.005 | [1] -0.021 | dasatinib -0.002 | [2] -0.021 | [3] -0.005 | tipifarnib 0.006 | [4] -0.01 | [5] -0.015 | [6] -0.02

CHD1L (UniProt Q86WJ1)
inactive: nilotinib -0.01 | [1] -0.012 | dasatinib -0.024 | [2] 0 | [3] 0.024 | quisinostat -0.114 | tipifarnib 0.032 | [4] 0.111 | [5] 0.028 | [6] -0.039

CARHSP1 (UniProt Q9Y2V2)
inactive: nilotinib 0.037 | [1] -0.037 | dasatinib 0.017 | [2] -0.004 | [3] -0.04 | quisinostat -0.006 | tipifarnib 0.035 | [4] -0.034 | [5] -0.026 | [6] -0.001

CES2 isoform 4 (UniProt O00748)
Chain of UniProt O00748 (O00748 whole entry, looked up): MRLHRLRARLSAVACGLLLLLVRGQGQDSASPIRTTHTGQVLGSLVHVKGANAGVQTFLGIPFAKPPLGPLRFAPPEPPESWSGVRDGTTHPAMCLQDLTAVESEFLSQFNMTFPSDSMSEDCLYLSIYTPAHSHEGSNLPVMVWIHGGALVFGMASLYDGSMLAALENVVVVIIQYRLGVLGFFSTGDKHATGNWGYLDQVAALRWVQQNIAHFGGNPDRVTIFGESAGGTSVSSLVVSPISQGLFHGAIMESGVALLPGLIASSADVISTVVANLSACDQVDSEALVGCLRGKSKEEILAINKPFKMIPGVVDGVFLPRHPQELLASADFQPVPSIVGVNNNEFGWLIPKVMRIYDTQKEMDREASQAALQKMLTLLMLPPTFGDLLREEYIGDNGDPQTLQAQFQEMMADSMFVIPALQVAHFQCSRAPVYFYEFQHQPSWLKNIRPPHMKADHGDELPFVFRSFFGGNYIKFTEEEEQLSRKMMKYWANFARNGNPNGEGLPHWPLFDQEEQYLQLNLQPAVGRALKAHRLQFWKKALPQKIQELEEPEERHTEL
inactive: nilotinib -0.073 | [1] -0.115 | dasatinib 0.065 | [2] 0.098 | [3] -0.087 | quisinostat -0.042 | tipifarnib 0.05 | [4] -0.029 | [5] 0.033 | [6] 0.001

ATAD3B (UniProt Q5T9A4)
inactive: nilotinib -0.017 | [1] 0.019 | dasatinib 0.01 | [2] -0.026 | [3] 0.046 | quisinostat 0.018 | tipifarnib -0.004 | [4] 0.051 | [5] -0.006 | [6] 0.006

CBFA2T3 (UniProt O75081)
inactive: nilotinib -0.018 | [1] 0.02 | dasatinib -0.026 | [2] -0.019 | [3] -0.008 | quisinostat -0.07 | tipifarnib -0.047 | [4] 0.043 | [5] 0 | [6] 0.001

BORCS5 (UniProt Q969J3)
inactive: nilotinib 0.064 | [1] -0.021 | dasatinib -0.025 | [2] 0.082 | [3] -0.003 | quisinostat -0.017 | tipifarnib -0.061 | [4] -0.017 | [5] -0.029 | [6] -0.009

CCAR2 (UniProt Q8N163)
Chain of UniProt Q8N163 (Q8N163 whole entry, looked up): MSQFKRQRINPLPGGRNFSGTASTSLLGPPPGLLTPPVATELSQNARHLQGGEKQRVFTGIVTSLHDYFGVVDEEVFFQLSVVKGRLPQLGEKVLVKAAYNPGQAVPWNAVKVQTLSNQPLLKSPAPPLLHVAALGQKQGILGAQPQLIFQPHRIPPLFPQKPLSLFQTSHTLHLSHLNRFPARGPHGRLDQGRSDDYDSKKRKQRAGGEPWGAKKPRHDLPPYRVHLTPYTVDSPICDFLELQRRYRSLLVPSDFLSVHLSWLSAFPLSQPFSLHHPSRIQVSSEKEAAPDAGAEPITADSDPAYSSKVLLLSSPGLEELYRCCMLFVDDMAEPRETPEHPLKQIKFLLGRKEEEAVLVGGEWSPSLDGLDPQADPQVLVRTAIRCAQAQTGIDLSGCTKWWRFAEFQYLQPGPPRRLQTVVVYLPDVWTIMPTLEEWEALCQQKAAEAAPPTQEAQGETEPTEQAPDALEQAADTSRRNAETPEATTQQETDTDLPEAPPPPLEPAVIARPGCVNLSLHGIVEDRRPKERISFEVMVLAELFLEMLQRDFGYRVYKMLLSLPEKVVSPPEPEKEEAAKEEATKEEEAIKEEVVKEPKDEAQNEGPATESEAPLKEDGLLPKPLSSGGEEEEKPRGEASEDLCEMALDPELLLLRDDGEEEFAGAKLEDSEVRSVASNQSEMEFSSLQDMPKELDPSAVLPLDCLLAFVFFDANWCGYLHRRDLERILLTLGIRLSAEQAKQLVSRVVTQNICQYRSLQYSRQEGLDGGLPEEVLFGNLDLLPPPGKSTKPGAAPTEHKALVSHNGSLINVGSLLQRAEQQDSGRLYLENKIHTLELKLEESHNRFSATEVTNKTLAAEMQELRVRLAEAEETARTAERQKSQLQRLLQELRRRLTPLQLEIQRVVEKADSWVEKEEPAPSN
inactive: nilotinib -0.001 | [1] -0.016 | dasatinib -0.069 | [2] -0.017 | [3] 0.018 | quisinostat -0.033 | tipifarnib -0.013 | [4] 0.027 | [5] 0.014 | [6] -0.007

CASP9 (UniProt P55211)
inactive: nilotinib -0.004 | [1] 0.006 | dasatinib -0.055 | [2] -0.012 | [3] -0.013 | quisinostat -0.056 | tipifarnib 0.005 | [4] 0.056 | [5] -0.011 | [6] 0.007

AURKAIP1 (UniProt Q9NWT8)
inactive: nilotinib -0.072 | [1] -0.019 | dasatinib 0 | [2] 0 | [3] -0.058 | quisinostat -0.02 | tipifarnib -0.041 | [4] 0.055 | [5] 0.042 | [6] -0.071

CHD3 isoform 3 (UniProt Q12873)
inactive: nilotinib 0.036 | [1] -0.004 | dasatinib -0.033 | [2] -0.047 | [3] 0.032 | quisinostat 0.005 | tipifarnib 0.014 | [4] 0.029 | [5] -0.002 | [6] 0.008

C5orf51 (UniProt A6NDU8)
inactive: nilotinib -0.061 | [1] 0.006 | dasatinib -0.029 | [2] 0.017 | [3] 0.02 | quisinostat -0.066 | tipifarnib 0.026 | [4] 0.1 | [5] 0.002 | [6] -0.023

CDS2 (UniProt O95674)
Chain of UniProt O95674 (O95674 whole entry, looked up): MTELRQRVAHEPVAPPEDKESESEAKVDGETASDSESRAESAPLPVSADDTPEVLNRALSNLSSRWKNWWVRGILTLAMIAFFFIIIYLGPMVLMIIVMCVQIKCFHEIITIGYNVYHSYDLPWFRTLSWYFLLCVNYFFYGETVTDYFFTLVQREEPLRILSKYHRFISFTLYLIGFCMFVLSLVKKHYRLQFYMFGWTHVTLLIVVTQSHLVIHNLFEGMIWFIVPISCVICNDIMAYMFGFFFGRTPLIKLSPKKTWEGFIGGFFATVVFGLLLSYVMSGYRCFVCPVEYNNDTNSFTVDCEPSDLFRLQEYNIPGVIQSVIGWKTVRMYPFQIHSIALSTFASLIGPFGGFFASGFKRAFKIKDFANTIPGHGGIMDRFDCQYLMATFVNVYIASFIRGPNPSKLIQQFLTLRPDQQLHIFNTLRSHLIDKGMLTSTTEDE
inactive: nilotinib -0.035 | [1] -0.093 | dasatinib 0.073 | [2] 0.062 | [3] -0.005 | quisinostat -0.045 | tipifarnib 0.093 | [4] -0.01 | [5] 0 | [6] -0.152

CHCHD7 isoform 4 (UniProt Q9BUK0)
Chain of UniProt Q9BUK0 (Q9BUK0 whole entry, looked up): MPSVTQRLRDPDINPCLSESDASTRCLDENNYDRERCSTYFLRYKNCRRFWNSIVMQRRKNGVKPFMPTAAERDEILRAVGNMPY
inactive: nilotinib -0.147 | [1] 0.031 | dasatinib -0.044 | [2] -0.147 | [3] 0.041 | quisinostat -0.207 | tipifarnib -0.117 | [4] 0.055 | [5] -0.04

ATG4B (UniProt Q9Y4P1)
Chain of UniProt Q9Y4P1 (Q9Y4P1 whole entry, looked up): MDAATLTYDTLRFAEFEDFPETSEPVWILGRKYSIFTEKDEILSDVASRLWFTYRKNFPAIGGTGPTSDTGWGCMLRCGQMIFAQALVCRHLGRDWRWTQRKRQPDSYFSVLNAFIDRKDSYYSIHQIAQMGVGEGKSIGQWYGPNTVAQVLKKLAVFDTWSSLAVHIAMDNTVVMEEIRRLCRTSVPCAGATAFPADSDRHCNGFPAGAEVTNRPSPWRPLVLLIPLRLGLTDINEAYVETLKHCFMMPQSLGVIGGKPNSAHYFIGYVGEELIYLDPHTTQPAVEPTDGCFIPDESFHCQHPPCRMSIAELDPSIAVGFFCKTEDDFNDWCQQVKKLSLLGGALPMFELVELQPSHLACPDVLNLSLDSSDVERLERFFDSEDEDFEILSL
inactive: nilotinib 0.045 | [1] 0.001 | dasatinib -0.049 | [2] 0.008 | [3] 0.044 | quisinostat -0.055 | tipifarnib -0.019 | [4] 0.024 | [5] -0.05 | [6] 0.005

CDC40 (UniProt O60508)
Chain of UniProt O60508 (O60508 whole entry, looked up): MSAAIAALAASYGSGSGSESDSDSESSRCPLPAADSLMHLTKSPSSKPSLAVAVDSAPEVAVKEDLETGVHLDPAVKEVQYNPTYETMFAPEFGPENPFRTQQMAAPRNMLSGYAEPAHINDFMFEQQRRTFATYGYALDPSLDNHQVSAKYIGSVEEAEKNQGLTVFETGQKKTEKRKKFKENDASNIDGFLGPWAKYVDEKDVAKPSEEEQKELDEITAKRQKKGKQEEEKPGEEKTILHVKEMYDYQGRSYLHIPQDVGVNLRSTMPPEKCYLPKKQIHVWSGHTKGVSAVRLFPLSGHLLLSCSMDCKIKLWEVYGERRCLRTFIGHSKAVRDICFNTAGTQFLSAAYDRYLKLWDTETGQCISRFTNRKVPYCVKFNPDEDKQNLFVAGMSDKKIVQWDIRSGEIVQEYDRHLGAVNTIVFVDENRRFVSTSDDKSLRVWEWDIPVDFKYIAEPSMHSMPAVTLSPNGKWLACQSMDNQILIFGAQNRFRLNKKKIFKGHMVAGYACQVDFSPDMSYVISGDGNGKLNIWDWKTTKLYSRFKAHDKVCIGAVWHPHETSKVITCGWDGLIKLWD
inactive: nilotinib -0.015 | [1] -0.026 | dasatinib -0.005 | [2] 0.039 | [3] 0.058 | quisinostat -0.138 | tipifarnib 0.046 | [4] 0.02 | [5] 0.063 | [6] 0.097

CCT6A (UniProt P40227)
inactive: nilotinib -0.003 | [1] -0.004 | dasatinib -0.001 | [2] -0.007 | [3] 0.001 | quisinostat 0.037 | tipifarnib 0.014 | [4] -0.005 | [5] 0.003 | [6] 0.005

BRD2 isoform 2 (UniProt P25440)
inactive: nilotinib 0.012 | [1] 0.15 | dasatinib 0.011 | [2] -0.024 | [3] -0.048 | quisinostat -0.028 | tipifarnib -0.035 | [4] 0.028 | [5] -0.161 | [6] -0.064

CASP7 isoform 3 (UniProt P55210)
Chain of UniProt P55210 (P55210 whole entry, looked up): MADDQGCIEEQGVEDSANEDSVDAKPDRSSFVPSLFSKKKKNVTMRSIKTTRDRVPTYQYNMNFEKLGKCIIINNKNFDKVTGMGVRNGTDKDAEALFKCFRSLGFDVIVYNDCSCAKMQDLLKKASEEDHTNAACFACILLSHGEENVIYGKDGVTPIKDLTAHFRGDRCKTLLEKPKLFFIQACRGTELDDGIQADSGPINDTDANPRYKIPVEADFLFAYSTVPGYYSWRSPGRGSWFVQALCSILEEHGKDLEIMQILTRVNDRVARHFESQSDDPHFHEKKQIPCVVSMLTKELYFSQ
inactive: nilotinib -0.042 | [1] 0.01 | dasatinib -0.091 | [2] 0.05 | [3] 0.226 | quisinostat -0.016 | tipifarnib 0.049 | [4] 0.022 | [5] 0.106 | [6] 0.063

CDC42BPA isoform 6 (UniProt Q5VT25)
inactive: nilotinib -0.01 | [1] 0.003 | dasatinib 0.012 | [2] 0.013 | [3] 0.048 | quisinostat 0.025 | tipifarnib 0 | [4] 0.004 | [5] -0.002 | [6] 0.024

CDK5 (UniProt Q00535)
Chain of UniProt Q00535 (Q00535 whole entry, looked up): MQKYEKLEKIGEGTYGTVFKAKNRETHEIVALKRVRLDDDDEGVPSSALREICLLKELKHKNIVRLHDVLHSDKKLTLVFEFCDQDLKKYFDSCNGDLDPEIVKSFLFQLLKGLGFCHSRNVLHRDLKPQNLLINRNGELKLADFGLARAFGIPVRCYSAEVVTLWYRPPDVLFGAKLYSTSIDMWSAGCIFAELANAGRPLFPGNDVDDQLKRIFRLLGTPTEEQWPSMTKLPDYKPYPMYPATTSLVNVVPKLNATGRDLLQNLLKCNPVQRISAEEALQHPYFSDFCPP
active: [2] 0.541
inactive: nilotinib -0.013 | [1] 0.23 | dasatinib 0.022 | [3] 0.019 | quisinostat -0.132 | tipifarnib 0.003 | [4] 0.044 | [5] 0.05 | [6] -0.112

CENPQ (UniProt Q7L2Z9)
Chain of UniProt Q7L2Z9 (Q7L2Z9 whole entry, looked up): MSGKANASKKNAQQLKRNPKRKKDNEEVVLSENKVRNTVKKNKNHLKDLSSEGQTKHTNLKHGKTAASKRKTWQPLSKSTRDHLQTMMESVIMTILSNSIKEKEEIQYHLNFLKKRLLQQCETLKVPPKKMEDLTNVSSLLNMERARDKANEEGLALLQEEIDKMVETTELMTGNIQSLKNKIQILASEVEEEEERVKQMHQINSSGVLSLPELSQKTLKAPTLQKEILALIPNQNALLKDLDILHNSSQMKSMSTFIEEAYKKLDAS
inactive: nilotinib -0.025 | [1] 0.044 | dasatinib 0 | [2] -0.036 | [3] -0.015 | quisinostat 0.07 | tipifarnib -0.076 | [4] 0.047 | [5] 0.164 | [6] -0.107

BCKDHB (UniProt P21953)
Chain of UniProt P21953 (P21953 whole entry, looked up): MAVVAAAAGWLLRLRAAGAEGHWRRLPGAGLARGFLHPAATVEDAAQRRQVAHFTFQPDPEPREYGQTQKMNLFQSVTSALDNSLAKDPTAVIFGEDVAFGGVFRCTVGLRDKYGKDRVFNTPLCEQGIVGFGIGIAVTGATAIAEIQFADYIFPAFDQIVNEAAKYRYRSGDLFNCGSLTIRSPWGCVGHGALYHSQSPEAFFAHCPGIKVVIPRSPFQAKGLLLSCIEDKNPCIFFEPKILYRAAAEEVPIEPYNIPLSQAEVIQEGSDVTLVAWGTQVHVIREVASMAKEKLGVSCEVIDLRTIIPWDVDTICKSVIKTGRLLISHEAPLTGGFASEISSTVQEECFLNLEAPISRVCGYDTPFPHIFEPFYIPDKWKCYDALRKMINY
inactive: nilotinib 0.068 | [1] 0.007 | dasatinib 0.062 | [2] 0.084 | [3] 0.039 | quisinostat 0.031 | tipifarnib -0.069 | [4] -0.005 | [5] 0.007 | [6] -0.039

CDK13 (UniProt Q14004)
inactive: nilotinib -0.081 | [1] 0 | dasatinib 0.004 | [2] -0.051 | [3] 0.005 | quisinostat 0.068 | tipifarnib 0.032 | [4] -0.039 | [5] 0.033 | [6] 0.131

CARNMT1 (UniProt Q8N4J0)
Chain of UniProt Q8N4J0 (Q8N4J0 whole entry, looked up): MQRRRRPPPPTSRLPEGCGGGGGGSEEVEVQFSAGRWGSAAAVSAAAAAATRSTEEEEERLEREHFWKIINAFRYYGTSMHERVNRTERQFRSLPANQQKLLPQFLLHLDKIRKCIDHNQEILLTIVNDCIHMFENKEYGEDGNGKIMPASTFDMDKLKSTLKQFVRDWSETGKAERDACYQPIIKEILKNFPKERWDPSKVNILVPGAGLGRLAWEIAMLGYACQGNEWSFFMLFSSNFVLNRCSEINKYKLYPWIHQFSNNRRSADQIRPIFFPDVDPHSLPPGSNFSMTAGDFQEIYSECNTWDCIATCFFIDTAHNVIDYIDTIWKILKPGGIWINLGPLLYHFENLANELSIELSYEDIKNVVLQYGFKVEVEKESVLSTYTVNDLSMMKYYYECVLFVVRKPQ
inactive: nilotinib 0.019 | [1] -0.016 | dasatinib 0.003 | [2] -0.019 | [3] 0.006 | quisinostat -0.173 | tipifarnib 0.011 | [4] 0.004 | [5] 0.019 | [6] -0.023

CCDC186 (UniProt Q7Z3E2)
inactive: nilotinib -0.046 | [1] -0.056 | dasatinib -0.014 | [2] 0.03 | [3] 0.043 | quisinostat -0.03 | tipifarnib -0.01 | [4] 0.033 | [5] -0.017 | [6] 0.001

CD80 (UniProt P33681)
Chain of UniProt P33681 (P33681 whole entry, looked up): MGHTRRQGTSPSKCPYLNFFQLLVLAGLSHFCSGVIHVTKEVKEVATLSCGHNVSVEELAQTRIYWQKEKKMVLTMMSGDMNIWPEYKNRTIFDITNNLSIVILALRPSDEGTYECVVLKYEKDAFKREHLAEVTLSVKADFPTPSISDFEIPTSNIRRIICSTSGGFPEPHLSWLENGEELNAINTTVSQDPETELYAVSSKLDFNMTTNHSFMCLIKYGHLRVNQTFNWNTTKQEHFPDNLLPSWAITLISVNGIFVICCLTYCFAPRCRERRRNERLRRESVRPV
inactive: nilotinib 0.259 | [1] -0.065 | dasatinib -0.015 | [2] -0.333 | [3] 0.039 | quisinostat 0.025 | tipifarnib 0.023 | [4] -0.002 | [5] 0.086 | [6] -0.03

ATM (UniProt Q13315)
inactive: nilotinib -0.019 | [1] -0.019 | dasatinib -0.071 | [2] 0.084 | [3] 0.038 | quisinostat 0.039 | tipifarnib 0.009 | [4] 0.009 | [5] 0.039 | [6] 0.008

CCDC32 isoform 2 (UniProt Q9BV29)
inactive: nilotinib -0.009 | [1] 0.024 | dasatinib 0.021 | [2] 0.105 | [3] -0.001 | quisinostat -0.05 | tipifarnib 0.076 | [4] -0.028 | [5] -0.05 | [6] -0.03
